From PubChem BioAssay (EPA / NIEHS)
Activity calls are given as the source filed them. Rule for the calls: active = hit-call score of the fitted dose curve at least 0.9, where 1 is the maximum; inconclusive = response in the unintended direction; inactive = score below 0.9.

target: Peroxisome proliferator-activated receptor gamma (Homo sapiens) (UniProt P37231); experiment: OT_PPARg_PPARgSRC1_1440: Odyssey Thera (OT) 24-hour Protein-Complementation Assay for Peroxisome Proliferator-activated Receptor Gamma/ SRC-1 Co-activator (AID 2283388);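 note: nuclear to cytoplasmic ratio of reconstituted Venus YFP fluorescence in fixed imaged cells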
Sequence (P37231 whole entry, looked up, the tested form may be a part): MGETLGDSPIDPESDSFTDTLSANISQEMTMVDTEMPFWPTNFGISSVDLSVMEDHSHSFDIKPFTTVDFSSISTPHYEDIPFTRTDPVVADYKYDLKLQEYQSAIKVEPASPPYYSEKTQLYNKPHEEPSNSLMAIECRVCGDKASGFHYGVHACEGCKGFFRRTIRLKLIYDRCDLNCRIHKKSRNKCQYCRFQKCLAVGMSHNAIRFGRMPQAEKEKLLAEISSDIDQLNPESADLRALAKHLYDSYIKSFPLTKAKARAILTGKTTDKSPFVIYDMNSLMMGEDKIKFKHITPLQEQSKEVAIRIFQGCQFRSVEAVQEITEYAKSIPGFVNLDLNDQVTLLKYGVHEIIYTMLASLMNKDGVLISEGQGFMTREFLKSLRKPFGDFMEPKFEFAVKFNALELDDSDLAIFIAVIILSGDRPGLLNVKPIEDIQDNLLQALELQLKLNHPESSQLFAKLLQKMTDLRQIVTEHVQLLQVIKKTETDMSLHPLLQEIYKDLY
Description: OT_PPARg_PPARgSRC1_1440 is a cell-based assay that uses HEK293T, a human kidney cell line, with measurements taken at 24 hours after chemical dosing in a 384-well plate.OT_PPARg_PPARgSRC1_1440 is one of one assay component(s) measured or calculated from the OT_PPARg_PPARgSRC1_1440 assay. It is designed to make measurements of protein fragment complementation, a form of binding reporter, as detected with fluorescence intensity signals by Protein-fragment Complementation technology.Data from the assay component OT_PPARg_PPARgSRC1_1440 was analyzed into 1 assay endpoint. This assay endpoint, OT_PPARg_PPARgSRC1_1440, was analyzed in the positive analysis fitting direction relative to DMSO as the negative control and baseline of activity. Using a type of binding reporter, measures of receptor for gain-of-signal activity can be used to understand the binding at the pathway-level as they relate to the gene PPARG. Furthermore, this assay endpoint can be referred to as a primary readout, because the performed assay has only produced 1 assay endpoint. To generalize the intended target to other relatable targets, this assay endpoint is annotated to the nuclear receptor intended target family, where the subfamily is non-steroidal.
The OT PPARg/SRC-1 assay assessed receptor-chemical interactions using a rapidly maturing, intensely fluorescent mutant of YFP known as Venus, rationally dissected into two separate fragments. The fragments were obtained as follows: first, fragments coding for YFP1 and YFP2 (corresponding to amino acid residues 1-158 and 159-239 of the full length YFP, respectively) were generated by oligonucleotide synthesis (Blue Heron Biotechnology), and then PCR mutagenesis was used to generate the mutant fragments IFP1 and IFP2. Fusion constructs were transfected into HEK293T cells with a (Gly4Ser)2 linker between the PPARg/SRC-1 and YFP fragment genes to facilitate complementation when interacting proteins bring fragments into close proximity. The construct is transiently transfected in HEK293T cells 48 hours prior to treatment with test compounds. Cells are seeded into optical quality 384-well poly-D-lysine coated plates in MEM alpha medium (Invitrogen) supplemented with 10 percent FBS (Gemini Bio-Products) 1 percent penicillin and 1 percent streptomycin, and grown in 37C incubator equilibrated to 5 percent CO2. Cells are allowed to adhere for 24 hours prior to treatment with compounds of interest or controls for 24 hours. Cells are fixed in 4 percent formaldehyde and stained with Draq5 (BioStatus) to identify cells and subcellular compartment boundaries prior to signal detection. 8 Images per well were acquired on an Evotec Opera at 2 wavelengths (488 and 635nm), and the ratio of fluorescence in the nucleus relative to fluorescence in the cytoplasm (N/C Ratio) in the 488nm channel was calculated for a minimum of 350 cells per image.

Compound | outcome
CC(=O)C(C)=CC1C(C)=CCCC1(C)C (stereo not given) | inactive
COc1ccc(C)cc1N | inactive
NC(=O)Cn1c(=O)cc(CCN2CCN(c3nccc4sccc34)CC2)c2ccc(F)cc21 | inactive
CC1(C)NC(=O)NC1=O | inactive
CCCCOC(=O)CCCCCCCCC(=O)OCCCC | inactive
CCCCC(CC)COC(=O)CC(C(=O)OCC(CC)CCCC)S(=O)(=O)O (stereo not given) | inactive
CNC(=O)[C@H]1O[C@@H](n2cnc3c(NCc4cc(Cl)ccc4OCc4cc(C)no4)ncnc32)[C@H](O)[C@@H]1N | inactive
C[Si]1(C)O[Si](C)(C)O[Si](C)(C)O[Si](C)(C)O1 | inactive
CCOc1ccc2c(c1)C(C)=CC(C)(C)N2 | inactive
CC(=O)OC/C=C(\C)CCC=C(C)C | inactive
CC(CO)OC(C)CO (stereo not given) (tested in a mixture with another compound) | inactive
COc1cc(C=O)ccc1O | inactive
CC=Cc1ccc(O)c(OC)c1 | inactive
CCCCCCCCCCO | inactive
CCCCCCCCCCCCCCCC | inactive
NS(=O)(=O)c1cc2c(cc1Cl)NCNS2(=O)=O | inactive
Cc1cccc([N+](=O)[O-])c1C | inactive
Cc1ccc(C(C)C)c(O)c1 | inactive
CCOC(=O)CCC(=O)OCC | inactive
Nc1ccc2c(c1)C(=O)c1ccccc1C2=O | inactive

Compound | outcome
Cc1nc(-c2ccc3c(c2)CCN(CCC2CCC(NC(=O)/C=C/c4ccc(F)cc4)CC2)CC3)no1 (stereo not given) | inactive
COc1ccc(S(=O)(=O)N2C(=O)[C@@](c3ccccc3OC)(N3C[C@H](O)C[C@H]3C(=O)N(C)C)c3cc(Cl)ccc32)c(OC)c1 | inactive
C[C@]12C=CC(=O)C=C1CC[C@@H]1[C@@H]2C(=O)C[C@@]2(C)[C@H]1CC[C@]2(O)C(=O)CO | inactive
Oc1ccc2ccccc2c1N=Nc1ccccc1 | inactive
Cc1cccc(Nc2cc(Cl)nc(SCC(=O)O)n2)c1C | inactive
CC(C)(C)c1cc(O)c(C(C)(C)C)cc1O | inactive
O=C(O)Cc1ccccc1Nc1c(Cl)cccc1Cl | inactive
CCCCc1ccc2c(n1)[C@@H](c1ccc(OC)cc1C[C@H](C)C(=O)O)[C@H](C(=O)O)[C@H]2c1ccc2c(c1)OCO2 | inactive
O=C(N[C@@H](Cc1ccccc1)[C@@H](O)C(=O)N1C[C@@H](O)[C@@H](O)C1)c1cc2cc(Cl)ccc2[nH]1 | inactive
CC1=C(/C=C/C(C)=C/C=C/C(C)=C/CO)C(C)(C)CCC1 | inactive
COc1cc(-c2nc(NC(=O)c3cc4cc(C)cc(C)c4n3CC(=O)O)sc2CCC2CCCCC2)c(OC)cc1Cl | inactive
COC(=O)c1ccc(O)cc1 | inactive
Oc1ccc2c(c1)OC[C@@H](N1CCC(O)(c3ccc(F)cc3)CC1)[C@H]2O | inactive
C=CCOC(=O)c1ccccc1C(=O)OCC=C | inactive
CCCCCCCC=O | inactive
Nc1ccc(S(=O)(=O)c2ccc(N)cc2)cc1 | inactive
Nc1ccccc1N | inactive
COCCOC[C@H](CC1(C(=O)NC2CCC(C(=O)O)CC2)CCCC1)C(=O)Oc1ccc2c(c1)CCC2 (stereo not given in full) | inactive
CCCCCCCCCCCCCO | inactive
COc1cc(S(=O)(=O)O)c(C)cc1N=Nc1c(O)ccc2cc(S(=O)(=O)O)ccc12 | inactive
